Experimental data from the supplement of paper PMC11732987, “Enantioselective OTUD7B fragment discovery through chemoproteomics screening and high-throughput optimisation” (Communications Chemistry, 2025).

How the values were obtained:
Assay in all cases: log2 ratio of Biotin-Ahx-Ub-VS probe labelling (fragment/DMSO); higher = less target engagement (more negative = stronger competition), active = hit call of the paper (q ≤ 0.05, log2 ratio ≤ -1)
Details in all cases: compound concentration: 200 uM; treatment time: 3 h
[1] = target: T1, USP19 (UniProt O94966)
T1 sequence (whole entry): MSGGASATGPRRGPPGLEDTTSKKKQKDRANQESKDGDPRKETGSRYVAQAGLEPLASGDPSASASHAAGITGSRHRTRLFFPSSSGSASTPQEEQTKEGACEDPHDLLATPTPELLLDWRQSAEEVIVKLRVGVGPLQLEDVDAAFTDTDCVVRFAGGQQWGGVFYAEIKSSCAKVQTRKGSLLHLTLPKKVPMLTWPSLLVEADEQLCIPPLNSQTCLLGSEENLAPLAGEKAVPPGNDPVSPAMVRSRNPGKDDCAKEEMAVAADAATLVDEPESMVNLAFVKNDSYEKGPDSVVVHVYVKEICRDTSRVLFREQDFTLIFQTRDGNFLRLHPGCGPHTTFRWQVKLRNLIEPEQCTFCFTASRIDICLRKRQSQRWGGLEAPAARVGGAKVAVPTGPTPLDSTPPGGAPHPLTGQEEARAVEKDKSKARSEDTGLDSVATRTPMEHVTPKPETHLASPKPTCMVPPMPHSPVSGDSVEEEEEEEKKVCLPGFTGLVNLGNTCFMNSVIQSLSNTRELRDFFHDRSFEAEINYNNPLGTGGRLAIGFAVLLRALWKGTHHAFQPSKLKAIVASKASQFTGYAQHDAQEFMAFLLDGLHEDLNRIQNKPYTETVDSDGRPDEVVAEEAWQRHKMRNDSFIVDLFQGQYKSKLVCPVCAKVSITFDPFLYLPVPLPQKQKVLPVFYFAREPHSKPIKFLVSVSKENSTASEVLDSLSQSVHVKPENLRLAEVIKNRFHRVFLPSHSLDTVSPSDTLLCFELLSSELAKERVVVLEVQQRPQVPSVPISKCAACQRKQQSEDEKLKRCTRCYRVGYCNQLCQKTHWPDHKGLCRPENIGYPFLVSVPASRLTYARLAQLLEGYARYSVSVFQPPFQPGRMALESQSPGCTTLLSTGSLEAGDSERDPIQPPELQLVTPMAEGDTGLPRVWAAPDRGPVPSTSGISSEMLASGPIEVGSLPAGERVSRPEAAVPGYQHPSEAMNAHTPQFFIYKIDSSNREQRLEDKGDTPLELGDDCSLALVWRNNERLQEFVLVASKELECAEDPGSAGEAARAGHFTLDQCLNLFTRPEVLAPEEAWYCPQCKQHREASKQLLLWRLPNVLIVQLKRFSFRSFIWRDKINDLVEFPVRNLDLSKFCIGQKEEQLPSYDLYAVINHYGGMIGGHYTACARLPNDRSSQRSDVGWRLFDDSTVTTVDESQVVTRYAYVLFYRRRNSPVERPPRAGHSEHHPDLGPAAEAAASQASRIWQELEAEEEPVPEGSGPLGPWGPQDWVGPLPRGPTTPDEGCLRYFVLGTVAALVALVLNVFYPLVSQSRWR
How it was run: (§1)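 Labelled DUBs from HEK293T lysate were NeutrAvidin-enriched, digested with LysC and trypsin, and run by diaPASEF LC-MS/MS. Before that, each 495 µg sample in Tris/CHAPS/IGEPAL buffer with protease inhibitors was treated in triplicate with fragment at 200 µM or vehicle for 3 h, then with Biotin-Ahx-Ub-VS at 0.5 µM final for 1 h. Values are average log2 ratios of fragment over vehicle by unpaired t-test, based on global-median-normalised Spectronaut label-free quantities from proteins with ≥2 unique peptides.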

[2] = target: USP24 (UniProt Q9UPU5)
Sequence of USP24 (Q9UPU5 whole entry): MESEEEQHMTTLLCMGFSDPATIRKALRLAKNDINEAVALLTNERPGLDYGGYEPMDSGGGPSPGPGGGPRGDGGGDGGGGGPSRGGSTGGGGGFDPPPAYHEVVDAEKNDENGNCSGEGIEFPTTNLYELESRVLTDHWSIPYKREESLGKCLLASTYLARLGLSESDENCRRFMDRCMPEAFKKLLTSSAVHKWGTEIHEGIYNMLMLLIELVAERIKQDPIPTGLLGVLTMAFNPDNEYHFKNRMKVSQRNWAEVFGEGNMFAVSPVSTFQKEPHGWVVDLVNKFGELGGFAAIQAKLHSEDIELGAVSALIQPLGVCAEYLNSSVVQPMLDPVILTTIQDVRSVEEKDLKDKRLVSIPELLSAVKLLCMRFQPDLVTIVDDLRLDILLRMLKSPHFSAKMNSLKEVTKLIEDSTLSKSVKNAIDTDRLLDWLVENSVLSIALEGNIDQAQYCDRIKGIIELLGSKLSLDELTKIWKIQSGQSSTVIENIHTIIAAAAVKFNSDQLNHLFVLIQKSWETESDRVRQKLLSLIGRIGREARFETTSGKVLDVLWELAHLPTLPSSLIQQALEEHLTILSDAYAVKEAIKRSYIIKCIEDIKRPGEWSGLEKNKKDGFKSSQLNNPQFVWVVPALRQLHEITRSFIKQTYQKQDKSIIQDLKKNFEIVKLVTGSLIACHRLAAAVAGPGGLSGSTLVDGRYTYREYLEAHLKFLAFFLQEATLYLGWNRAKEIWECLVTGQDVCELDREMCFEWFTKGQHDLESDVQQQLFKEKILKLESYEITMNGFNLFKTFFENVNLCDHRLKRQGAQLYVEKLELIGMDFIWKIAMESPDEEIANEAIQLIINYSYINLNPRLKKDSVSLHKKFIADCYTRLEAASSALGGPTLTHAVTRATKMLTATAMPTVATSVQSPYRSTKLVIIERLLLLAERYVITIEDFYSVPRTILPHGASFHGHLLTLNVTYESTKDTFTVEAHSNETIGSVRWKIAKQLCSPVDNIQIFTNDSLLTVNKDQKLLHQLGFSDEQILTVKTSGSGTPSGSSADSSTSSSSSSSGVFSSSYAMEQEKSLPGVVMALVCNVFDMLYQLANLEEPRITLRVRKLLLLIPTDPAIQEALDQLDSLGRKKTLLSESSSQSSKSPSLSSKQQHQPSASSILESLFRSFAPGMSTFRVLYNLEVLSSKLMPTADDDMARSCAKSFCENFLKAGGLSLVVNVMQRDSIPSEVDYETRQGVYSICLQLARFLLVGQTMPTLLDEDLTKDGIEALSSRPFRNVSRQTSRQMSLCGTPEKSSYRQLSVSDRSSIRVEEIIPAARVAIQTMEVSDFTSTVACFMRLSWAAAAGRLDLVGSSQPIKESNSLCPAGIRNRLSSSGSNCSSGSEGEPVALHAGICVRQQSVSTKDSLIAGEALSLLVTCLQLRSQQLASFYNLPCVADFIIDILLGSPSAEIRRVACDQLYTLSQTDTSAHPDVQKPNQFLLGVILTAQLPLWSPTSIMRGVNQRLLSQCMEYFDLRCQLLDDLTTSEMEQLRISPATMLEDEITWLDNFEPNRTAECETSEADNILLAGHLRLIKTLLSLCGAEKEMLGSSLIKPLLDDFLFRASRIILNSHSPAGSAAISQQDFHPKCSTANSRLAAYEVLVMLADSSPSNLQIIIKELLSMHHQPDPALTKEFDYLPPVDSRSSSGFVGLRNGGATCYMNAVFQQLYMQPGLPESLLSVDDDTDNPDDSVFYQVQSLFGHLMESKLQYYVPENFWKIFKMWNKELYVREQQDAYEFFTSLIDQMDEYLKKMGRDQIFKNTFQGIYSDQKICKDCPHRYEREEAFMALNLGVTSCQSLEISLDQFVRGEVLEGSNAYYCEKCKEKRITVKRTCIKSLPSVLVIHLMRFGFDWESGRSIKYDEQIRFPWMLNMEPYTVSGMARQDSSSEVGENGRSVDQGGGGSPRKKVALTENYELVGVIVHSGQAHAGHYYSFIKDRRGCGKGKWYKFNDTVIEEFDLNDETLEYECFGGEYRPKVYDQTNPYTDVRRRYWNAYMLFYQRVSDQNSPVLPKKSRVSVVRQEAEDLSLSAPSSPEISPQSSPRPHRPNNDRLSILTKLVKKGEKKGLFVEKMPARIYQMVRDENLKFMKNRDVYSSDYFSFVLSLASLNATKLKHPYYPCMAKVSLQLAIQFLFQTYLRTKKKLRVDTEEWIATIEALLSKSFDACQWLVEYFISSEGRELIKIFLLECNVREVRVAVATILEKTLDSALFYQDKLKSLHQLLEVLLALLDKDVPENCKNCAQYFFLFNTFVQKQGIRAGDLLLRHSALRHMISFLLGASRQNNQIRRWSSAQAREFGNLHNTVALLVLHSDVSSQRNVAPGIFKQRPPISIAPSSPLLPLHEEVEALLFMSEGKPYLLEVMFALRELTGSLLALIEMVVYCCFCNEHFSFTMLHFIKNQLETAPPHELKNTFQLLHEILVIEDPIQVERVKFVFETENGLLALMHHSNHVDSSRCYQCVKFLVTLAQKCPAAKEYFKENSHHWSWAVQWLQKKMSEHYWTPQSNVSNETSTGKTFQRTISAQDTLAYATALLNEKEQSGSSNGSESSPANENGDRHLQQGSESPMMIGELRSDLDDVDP
How it was run: as §1

[3] = target: T2, USP25 (UniProt Q9UHP3)
T2 sequence (whole entry): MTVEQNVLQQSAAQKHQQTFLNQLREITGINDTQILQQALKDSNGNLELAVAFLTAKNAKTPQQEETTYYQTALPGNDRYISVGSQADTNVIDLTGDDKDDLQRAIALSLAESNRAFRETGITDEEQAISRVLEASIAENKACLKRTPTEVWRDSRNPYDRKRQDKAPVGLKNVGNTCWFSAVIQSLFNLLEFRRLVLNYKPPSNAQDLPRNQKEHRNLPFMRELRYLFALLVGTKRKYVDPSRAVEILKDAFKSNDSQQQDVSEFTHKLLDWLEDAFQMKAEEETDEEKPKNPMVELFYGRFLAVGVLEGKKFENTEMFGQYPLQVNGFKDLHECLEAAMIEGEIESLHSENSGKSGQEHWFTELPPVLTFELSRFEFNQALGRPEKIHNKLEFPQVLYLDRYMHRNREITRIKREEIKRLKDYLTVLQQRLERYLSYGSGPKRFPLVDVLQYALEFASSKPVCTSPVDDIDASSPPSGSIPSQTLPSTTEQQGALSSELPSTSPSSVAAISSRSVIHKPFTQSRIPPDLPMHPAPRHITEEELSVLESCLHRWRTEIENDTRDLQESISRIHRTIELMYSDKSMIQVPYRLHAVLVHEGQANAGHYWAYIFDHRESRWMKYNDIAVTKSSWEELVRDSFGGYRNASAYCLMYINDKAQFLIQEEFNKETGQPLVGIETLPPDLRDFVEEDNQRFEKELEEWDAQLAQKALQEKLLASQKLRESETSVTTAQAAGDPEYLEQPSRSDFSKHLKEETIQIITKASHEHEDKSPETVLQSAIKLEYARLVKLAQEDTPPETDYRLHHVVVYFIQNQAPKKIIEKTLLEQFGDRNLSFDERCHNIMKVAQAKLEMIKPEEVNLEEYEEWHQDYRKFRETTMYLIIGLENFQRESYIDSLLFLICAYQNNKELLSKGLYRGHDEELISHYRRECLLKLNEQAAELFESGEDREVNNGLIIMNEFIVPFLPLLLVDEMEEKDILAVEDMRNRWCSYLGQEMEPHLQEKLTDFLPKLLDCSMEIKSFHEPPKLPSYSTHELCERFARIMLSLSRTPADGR
How it was run: as §1

[4] = target: T3, USP28 (UniProt Q96RU2)
T3 sequence (whole entry): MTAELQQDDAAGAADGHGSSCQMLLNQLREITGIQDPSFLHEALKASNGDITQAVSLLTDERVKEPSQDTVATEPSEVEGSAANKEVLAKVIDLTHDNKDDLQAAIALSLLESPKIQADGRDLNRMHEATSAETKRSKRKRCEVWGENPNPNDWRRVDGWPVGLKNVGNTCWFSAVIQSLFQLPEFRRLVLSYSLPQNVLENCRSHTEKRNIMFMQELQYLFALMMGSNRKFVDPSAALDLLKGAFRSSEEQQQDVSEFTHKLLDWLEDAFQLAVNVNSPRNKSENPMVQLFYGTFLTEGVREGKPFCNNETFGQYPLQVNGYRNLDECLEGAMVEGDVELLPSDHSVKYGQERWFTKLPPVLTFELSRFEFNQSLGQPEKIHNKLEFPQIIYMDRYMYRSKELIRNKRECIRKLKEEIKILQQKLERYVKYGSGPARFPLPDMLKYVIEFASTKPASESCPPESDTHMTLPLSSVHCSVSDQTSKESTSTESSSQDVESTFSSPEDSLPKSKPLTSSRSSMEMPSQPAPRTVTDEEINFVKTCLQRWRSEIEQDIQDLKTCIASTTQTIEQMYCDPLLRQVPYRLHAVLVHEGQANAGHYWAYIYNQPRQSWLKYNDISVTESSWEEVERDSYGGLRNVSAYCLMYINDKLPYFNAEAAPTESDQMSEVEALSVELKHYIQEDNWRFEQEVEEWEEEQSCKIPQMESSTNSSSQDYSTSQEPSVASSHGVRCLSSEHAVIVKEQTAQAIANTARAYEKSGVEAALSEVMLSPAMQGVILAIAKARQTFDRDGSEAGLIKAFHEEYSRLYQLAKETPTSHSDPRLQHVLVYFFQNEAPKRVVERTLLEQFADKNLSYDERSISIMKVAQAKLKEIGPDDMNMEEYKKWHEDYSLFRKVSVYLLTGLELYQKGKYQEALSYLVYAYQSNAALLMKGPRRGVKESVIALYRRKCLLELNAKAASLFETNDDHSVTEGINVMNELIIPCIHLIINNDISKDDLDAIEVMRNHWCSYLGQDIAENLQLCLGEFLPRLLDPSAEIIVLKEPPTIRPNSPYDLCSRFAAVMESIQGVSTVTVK
How it was run: as §1

Measured: log2 ratio of Biotin-Ahx-Ub-VS probe labelling

O=C(CCl)N1CCCC2CCCCC21 (centres undefined)
inactive: [1] -0.188 | [2] -0.697 | [3] -0.193 | [4] -0.333
